Bioassay records (PubChem BioAssay)
Only some compounds are listed: those with a hit (about 1.5% of all), similar ones and a draw of the others.
IDE cell activ – boosts human insulin-degrading enzyme activity in HEK cells; activation, % at 5.96 µM; FAbeta-B cleavage, fluorescence polarization; 0% vehicle, 100% cell-free pure enzyme wells; actives 0.073% (n = 340,000); P14735;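 active = activation above the mean of all tested compounds plus 3 SD, set per screening campaign, cut at about 17% in these data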
Target sequence (P14735 whole entry, looked up): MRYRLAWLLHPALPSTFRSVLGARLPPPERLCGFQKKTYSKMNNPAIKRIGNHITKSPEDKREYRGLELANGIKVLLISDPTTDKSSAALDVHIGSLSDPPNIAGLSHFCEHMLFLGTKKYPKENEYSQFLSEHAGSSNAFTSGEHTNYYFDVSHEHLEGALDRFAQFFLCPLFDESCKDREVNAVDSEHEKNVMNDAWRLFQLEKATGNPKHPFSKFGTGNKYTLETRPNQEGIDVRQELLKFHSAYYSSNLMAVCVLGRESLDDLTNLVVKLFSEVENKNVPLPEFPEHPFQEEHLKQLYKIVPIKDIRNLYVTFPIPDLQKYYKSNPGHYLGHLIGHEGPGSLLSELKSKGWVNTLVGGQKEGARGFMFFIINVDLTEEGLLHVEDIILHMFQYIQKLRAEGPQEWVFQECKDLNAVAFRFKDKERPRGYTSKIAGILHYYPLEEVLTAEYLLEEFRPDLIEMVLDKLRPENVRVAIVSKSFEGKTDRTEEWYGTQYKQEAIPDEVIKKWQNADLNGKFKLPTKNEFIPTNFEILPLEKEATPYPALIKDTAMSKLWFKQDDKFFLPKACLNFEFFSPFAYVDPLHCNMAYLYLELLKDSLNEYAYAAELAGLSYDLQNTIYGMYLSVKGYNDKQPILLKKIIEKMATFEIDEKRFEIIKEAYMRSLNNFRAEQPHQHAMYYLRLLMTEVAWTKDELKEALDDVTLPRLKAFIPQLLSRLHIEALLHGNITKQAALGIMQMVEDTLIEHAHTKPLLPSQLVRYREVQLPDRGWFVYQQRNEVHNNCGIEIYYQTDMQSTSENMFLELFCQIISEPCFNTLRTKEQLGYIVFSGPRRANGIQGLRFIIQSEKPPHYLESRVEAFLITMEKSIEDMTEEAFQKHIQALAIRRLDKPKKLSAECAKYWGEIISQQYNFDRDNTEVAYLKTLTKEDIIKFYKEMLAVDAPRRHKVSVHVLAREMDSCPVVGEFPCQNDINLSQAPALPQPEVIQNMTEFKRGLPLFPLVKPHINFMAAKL
CRFBP-R2 block – antagonists of CRF-binding protein/CRF-R2 receptor complex; HEK293 CRF-R2/CRF-BP, CRF-induced calcium fluorescence; inhibition, % at 11.8 µM; actives 0.59% (n = 350,000);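 active = inhibition of the ligand-induced calcium signal above about 50% at the single tested concentration, limit read from the data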
IDE cell inh – inhibitors of human insulin-degrading enzyme in cells; P14735; HEK cells, FAbetaB cleavage, fluorescence polarization; inhibition, % at 5.59 µM; actives 0.41% (n = 320,000); AID 434962;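 active = percent inhibition above the average of all tested compounds plus 3 SD, set per screening campaign, cut at about 16% in these data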;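 note: IDE supplied by intact live HEK cells; FP after avidin binding of uncleaved biotin substrate so inhibition keeps polarization high; 0% = DMSO wells and 100% = 60 µM reference IDE inhibitor Ii1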
Cardiac RTF inh – cardiac RTF calcium desensitization. P19429+P45379. IANBD-labeled cardiac RTF, Ca2+ fluorescence. inhibition, % at 7.15 µM. actives 0.12% (n = 340,000). AID 493244;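 active = inhibition above the mean inhibition of all tested compounds plus 3 SD, cut at about 17% in these data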;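 note: assay run at fixed EC70 calcium of 1.6 mM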
cardiac RTF act – increases calcium sensitivity of human cardiac regulated thin filaments | IANBD-labeled TnC RTF fluorescence at EC20 calcium; 0% EC20 calcium, 100% full calcium | activation, % at 7.2 µM | P19429+P45379 | actives 0.24% (n = 340,000) | AID 493008;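 active = activation above the mean over all tested compounds plus 3 SD, cut at about 30% in these data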;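 note: rise in fluorescence read as greater calcium sensitivity of cardiac thin filaments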
CRFR2-BP ag – CRF-BP/CRF-R2 complex agonism. HEK293 CRF-R2/CRF-BP, calcium dye fluorescence (FLIPR); percent of saturating CRF peptide response. activation, % at 13.2 µM. actives 0.46% (n = 350,000). AID 588473;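 active = activation of at least 50%, plus an integration ratio under a set limit after plate pattern correction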;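 note: plate controls were neutral control wells without compound for no effect and CRF at EC100 for full effect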
IDE cell inh cf – confirmation of human insulin-degrading enzyme inhibitors in cells. shares compounds with IDE cell inh. HEK cells, FAbetaB cleavage, fluorescence polarization. inhibition, % at 5.59 µM. actives 51% (n = 1,200). AID 435028;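 active = mean inhibition across triplicate wells above the cutoff set by the earlier primary insulin-degrading enzyme screen, cut at about 16% in these data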;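 note: 0% = DMSO wells and 100% = 60 µM reference IDE inhibitor Ii1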
HEK cytotox – counter-screen for IDE inhibitors: cytotoxicity in HEK cells. shares compounds with IDE cell inh. HEK293 cytotoxicity, ATP luminescence. inhibition, % at 5.59 µM. actives 28% (n = 1,200); in the data active = inhibition above about 22%;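 note: 0% = vehicle wells and 100% = reference cytotoxic drug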
RTF inh confirm – confirmation of inhibitors of cardiac thin filament calcium sensitivity | shares compounds with Cardiac RTF inh | reconstituted cardiac thin filaments, calcium sensitivity fluorescence | inhibition, % at 7.15 µM | actives 8% (n = 360); in the data active = inhibition above about 18%
The depositor's hits bear a star; i = inactive; . = not tested or not shown; ! = a repeat was not active.

SMILES	IDE cell activ	CRFBP-R2 block	IDE cell inh	Cardiac RTF inh	cardiac RTF act	CRFR2-BP ag	IDE cell inh cf	HEK cytotox	others
O=C(Nc1ccc(F)cc1)N1Cc2ccccc2-n2nncc2C1	.	5.7	.	.	.	5.6	.	.
C=CCN1C(=O)NC(=O)/C(=C/c2ccoc2)C1=O	-11.1	-9.0	19.1*	-54.0	10.0	21.2	10.4	7.6
Cc1ccccc1N1C(=O)NC(=O)/C(=C/c2ccc(N3CCOCC3)o2)C1=O	-11.2	-21.0	27.4*	-61.2	50.9*	29.2	18.8*	3.0
c1ccc2c(c1)[nH]c1cnccc12	5.2	9.7	8.4	5.0	-2.9	-2.3	.	.
CN(C)[C@@H]1C(=O)C(C(N)=O)=C(O)[C@@]2(O)C(=O)C3=C(O)c4c(O)cccc4[C@@](C)(O)C3[C@H](O)C12 (some centres not stated)	-1.3	-11.6	-0.6	20.5*!	10.5	1.7	.	.	RTF inh confirm=-4.8
CN1C(=O)C(=Cc2ccc(-c3cccc(Cl)c3)o2)C(=O)N(C)C1=O	.	.	0.2	.	.	.	.	.
Fc1ccc(C(OCCN2CCN(CCCc3ccccc3)CC2)c2ccc(F)cc2)cc1	9.4	-15.4	-3.2	17.1*	-2.7	3.0	.	.	RTF inh confirm=-1.9
C#C[C@]1(O)CCC2C3C(=O)C=C4C(Cl)=CCC[C@]4(C)C3CC[C@@]21C (some centres not stated)	-1.0	-12.5	.	2.6	6.3	-3.0	.	.
COc1cc(/C=C/c2nc3ccccc3c(=O)n2-c2cccc(O)c2)ccc1O	-114.4	-14.3	65.3*	-6.6	-1.4	4.9	152.9*	18.6
CN1OC[C@@H]2CN[C@H](c3ccc(Br)cc3)C[C@@H]21	.	-5.5	.	.	.	-1.7	.	.
C[C@H](CO)N1C[C@H](C)[C@@H](CN(C)C(=O)Oc2ccccc2)OCc2cnnn2CCCC1=O	.	6.7	.	.	.	1.6	.	.
S=C(NCCc1ccccc1)N1Cc2ccccc2-n2nncc2C1	.	-9.5	.	.	.	-1.4	.	.
